Results filed as inconclusive are left out. Entries that show only a call come without a potency. Activity calls are given as the source filed them. The call rests on the fitted dose curve; in most records, active means well fitted inhibition curve with a large enough effect; inconclusive means small, poorly fitted or top-dose-only effect; inactive means flat fitted curve, though single readings scatter.
Legend:
Assay in all cases: qHTS profiling for inhibitors of Plasmodium falciparum proliferation (AID 504749); further: nearly all actives have a fitted effect of over 60% in size
Settings in all cases: P. falciparum in erythrocytes, SYBR Green DNA, 72 h; series mostly up to 28.7 µM
CP250 = test system: CP250
Procedure, shortened: (§1)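 Quantitative HTS: compounds pinned into medium, infected erythrocytes added (0.3% parasitemia, 2.5% hematocrit), 72 h culture at 37 C under 5% CO2. Saponin/Triton lysis with SYBR Green I, overnight RT, then fluorescence read.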

CP252 = test system: CP252
Procedure, shortened: as §1

CP256 = test system: CP256
Procedure, shortened: as §1

CP260 = test system: CP260
Procedure, shortened: as §1

CP262 = test system: CP262
Procedure, shortened: as §1

CP265 = test system: CP265
Procedure, shortened: as §1

CP266 = test system: CP266
Procedure, shortened: as §1

CP268 = test system: CP268
Procedure, shortened: as §1

CP269 = test system: CP269
Procedure, shortened: as §1

CP286 = test system: CP286
Procedure, shortened: as §1
Potency means the concentration at half of the fitted maximal effect.

| SMILES | Potency (CP250) | Potency (CP252) | Potency (CP256) | Potency (CP260) | Potency (CP262) | Potency (CP265) | Potency (CP266) | Potency (CP268) | Potency (CP269) | Potency (CP286) |
| --- | --- | --- | --- | --- | --- | --- | --- | --- | --- | --- |
| CCCn1c(=O)[nH]c(=O)c2[nH]cnc21 | inactive | inactive | inactive | inactive | inactive | inactive | inactive | inactive | inactive | inactive |
| NCCC(O)(P(=O)(O)O)P(=O)(O)O | inactive | inactive | inactive | inactive | inactive | inactive | inactive | inactive | inactive | inactive |
| CC(O)C(=O)O (centres undefined) | inactive | inactive | inactive | inactive | inactive | inactive | inactive | inactive | inactive | inactive |
| COc1cc(OC)cc(OC)c1 | inactive | inactive | inactive | inactive | inactive | inactive | inactive | inactive | inactive | inactive |
| CC(C)(Oc1ccc(Cl)cc1)C(=O)O | inactive | inactive | inactive | inactive | inactive | inactive | inactive | inactive | inactive | inactive |
| COc1c2occc2c(OC)c2c(=O)cc(C)oc12 | inactive | inactive | inactive | inactive | inactive | inactive | inactive | inactive | inactive | inactive |
| O=C1CCC(c2ccc(-n3ccnc3)cc2)=NN1 | inactive | inactive | inactive | inactive | inactive | inactive | inactive | inactive | inactive | inactive |
| COc1cc(C(=S)N2CCOCC2)cc(OC)c1OC | inactive | inactive | inactive | inactive | inactive | inactive | inactive | inactive | inactive | inactive |
| CN1C2CCC1CC(OC(=O)c1c[nH]c3ccccc13)C2 (centres undefined) | inactive | inactive | inactive | inactive | inactive | inactive | inactive | inactive | inactive | inactive |
| O=c1ccc2ccccc2o1 | inactive | inactive | inactive | inactive | inactive | inactive | inactive | inactive | inactive | inactive |
| CC(=O)N(O)CCCCCNC(=O)CCC(=O)N(O)CCCCCNC(=O)CCC(=O)N(O)CCCCCN | inactive | inactive | inactive | inactive | inactive | inactive | inactive | inactive | inactive | inactive |
| CN1C(CCl)Nc2cc(Cl)c(S(N)(=O)=O)cc2S1(=O)=O (centres undefined) | inactive | inactive | inactive | inactive | inactive | inactive | inactive | inactive | inactive | inactive |
| C[C@@H]1C(=O)NC2=Nc3cccc(Cl)c3CN21 | inactive | inactive | inactive | inactive | inactive | inactive | inactive | inactive | inactive | inactive |
| CC(C)(C(=O)c1cccnc1)c1cccnc1 | inactive | inactive | inactive | inactive | inactive | inactive | inactive | inactive | inactive | inactive |
| Cc1ncc(CSSCc2cnc(C)c(O)c2CO)c(CO)c1O | inactive | inactive | inactive | inactive | inactive | inactive | inactive | inactive | inactive | inactive |
| CCOC(=O)OC(C)OC1=C(C(=O)Nc2ccccn2)N(C)S(=O)(=O)c2ccccc21 (centres undefined) | inactive | inactive | inactive | inactive | inactive | inactive | inactive | inactive | inactive | inactive |
| CCOC(=O)n1ccn(C)c1=S | inactive | inactive | inactive | inactive | inactive | inactive | inactive | inactive | inactive | inactive |
| O=S1(=O)c2cccc3cccc(c23)N1CCCN1CCN(c2ccc(F)cc2)CC1 | inactive | inactive | inactive | inactive | inactive | inactive | inactive | inactive | inactive | inactive |
| Cc1c(C(C)C)c(=O)n(-c2ccccc2)n1C | inactive | inactive | inactive | inactive | inactive | inactive | inactive | inactive | inactive | inactive |
| C1CCc2nnnn2CC1 | inactive | inactive | inactive | inactive | inactive | inactive | inactive | inactive | inactive | inactive |
| Cc1c(N(C)CS(=O)(=O)O)c(=O)n(-c2ccccc2)n1C | inactive | inactive | inactive | inactive | inactive | inactive | inactive | inactive | inactive | inactive |
| CCC(C(=O)OCCN(CC)CC)c1ccccc1 (centres undefined) | inactive | inactive | inactive | inactive | inactive | inactive | inactive | inactive | inactive | inactive |

| SMILES | Potency (CP250) | Potency (CP252) | Potency (CP256) | Potency (CP260) | Potency (CP262) | Potency (CP265) | Potency (CP266) | Potency (CP268) | Potency (CP269) | Potency (CP286) |
| --- | --- | --- | --- | --- | --- | --- | --- | --- | --- | --- |
| Cc1cc(=O)n(-c2ccccc2)n1C | inactive | inactive | inactive | inactive | inactive | inactive | inactive | inactive | inactive | inactive |
| C[C@H](O)C(=O)Nc1c(I)c(C(=O)NC(CO)CO)c(I)c(C(=O)NC(CO)CO)c1I | inactive | inactive | inactive | inactive | inactive | inactive | inactive | inactive | inactive | inactive |
| CC(=O)Oc1ccc(C(c2ccc(OC(C)=O)cc2)c2ccccn2)cc1 | inactive | inactive | inactive | inactive | inactive | inactive | inactive | inactive | inactive | inactive |
| Oc1c(Cl)cc(Cl)cc1Sc1cc(Cl)cc(Cl)c1O | inactive | inactive | inactive | inactive | inactive | inactive | inactive | inactive | inactive | inactive |
| CCN(CC)C(=O)/C(C#N)=C/c1cc(O)c(O)c([N+](=O)[O-])c1 | inactive | inactive | inactive | inactive | inactive | inactive | inactive | inactive | inactive |  |
| O=C(Nc1ccc(Cl)c(Cl)c1)C1CC1 | inactive | inactive | inactive | inactive | inactive | inactive | inactive | inactive | inactive | inactive |
| C[C@]12CC[C@@H]3c4ccc(O)cc4CC[C@H]3[C@@H]1CC[C@@H]2O | inactive | inactive | inactive | inactive | inactive | inactive | inactive | inactive | inactive | inactive |
| CCn1cc(C(=O)O)c(=O)c2cnc(N3CCCC3)nc21 | inactive | inactive | inactive | inactive | inactive | inactive | inactive | inactive | inactive | inactive |
| NCCCC[C@H](N[C@@H](CCc1ccccc1)C(=O)O)C(=O)N1CCC[C@H]1C(=O)O | inactive | inactive | inactive | inactive | inactive | inactive | inactive | inactive | inactive | inactive |
| CC(C)COC(=O)OCN1C(=O)CN(CCN2CC(=O)N(COC(=O)OCC(C)C)C(=O)C2)CC1=O | inactive | inactive | inactive | inactive | inactive | inactive | inactive | inactive | inactive | inactive |
| Nc1ccc(C(=O)O)cc1 | inactive | inactive | inactive | inactive | inactive | inactive | inactive | inactive | inactive | inactive |
| CCN1CCCC1=O | inactive | inactive | inactive | inactive | inactive | inactive | inactive | inactive | inactive | inactive |
| O=C(O)CNC(=O)c1ccccc1 | inactive | inactive | inactive | inactive | inactive | inactive | inactive | inactive | inactive | inactive |
| O=C(O)c1cc2cc(Cc3cccnc3)ccc2o1 | inactive | inactive | inactive | inactive | inactive | inactive | inactive | inactive | inactive | inactive |
| O=C1OC(c2ccc(O)cc2)(c2ccc(O)cc2)c2ccccc21 | inactive | inactive | inactive | inactive | inactive | inactive | inactive | inactive | inactive | inactive |
| CC1=C(C(=O)OC(C)C)C(c2cccc([N+](=O)[O-])c2)C(C(=O)OC2CN(C(c3ccccc3)c3ccccc3)C2)=C(N)N1 (centres undefined) | 8.91 µM (active) | 10 µM (active) | 4.47 µM (active) | 6.31 µM (active) | 12 µM (active) | 7.94 µM (active) | 9.53 µM (active) | 9.53 µM (active) | 8.49 µM (active) | 5.01 µM (active) |
| Cc1cccn2c(=O)c(-c3nnn[nH]3)cnc12 | inactive | inactive | inactive | inactive | inactive | inactive | inactive | inactive | inactive | inactive |
| O=C(COc1ccc(Cl)cc1)N1CCN(Cc2ccc3c(c2)OCO3)CC1 | inactive | inactive | inactive | inactive | inactive | inactive | inactive | inactive | inactive | inactive |
| CCCCCCCCCCCCCCCCOP(=O)([O-])OCC[N+](C)(C)C | inactive | inactive | inactive | inactive | inactive | inactive | inactive | inactive | inactive | inactive |
| C[C@H]1[C@H](NC(=O)/C(=N/OC(C)(C)C(=O)O)c2csc(N)n2)C(=O)N1S(=O)(=O)O (stereo in doubt) | inactive | inactive | inactive | inactive | inactive | inactive | inactive | inactive | inactive | inactive |
| C[N+]1(CCCCC[N+]2(C)CCCC2)CCCC1 | inactive | inactive | inactive | inactive | inactive | inactive | inactive | inactive | inactive | inactive |

— PubChem BioAssay (NCATS)
